This is an account of results in PubChem BioAssay (NCI).

Compounds without any hit were thinned out: in the full panel of roughly 83,000, 20% have a hit.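 In brief: 96-well plates, 48 h treatment, single concentration, percent growth endpoint.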 A number with no mark means an inactive call. Activity calls are given as the source filed them. The calls were made as follows: active = growth percent below 10; inactive = the rest.

Some test systems named below: NCI-H23 lung; NCI-H226 lung; NCI-H322M lung; HOP-62 NSCLC; NCI-H460 lung; HOP-92 NSCLC; NCI-H522 lung; A549/ATCC NSCLC; 786-0 renal; COLO 205 colon; DU-145 prostate; K-562 leukemia; MALME-3M melanoma; MDA-MB-231 breast; RXF 393 renal; SF-268 CNS; SF-295 CNS; SF-539 CNS; UACC-257 melanoma; M14 melanoma.
Common to all, as to assay: NCI-60 one-dose screen, 48 h (100 = growth as untreated, 0 = no growth, -100 = all killed)
Common to all, as to conditions: 10 µM unless noted

With `COc1ccc(/C=C(\C#N)c2cc(OC)c3c(c2)OCO3)cc1`, the growth with NCI-H23 lung is 37.5%; in the experiment on NCI-H226 lung, 26.7%; in the experiment with NCI-H322M lung, 44%; in the experiment with HOP-62 NSCLC it was 35.8%; in the experiment on NCI-H460 lung it was 5.33% (active); in the experiment with HOP-92 NSCLC it was 43.6%. For the same compound, the growth was -8.84% (active) with NCI-H522 lung; 15.4% in the experiment with A549/ATCC NSCLC; 20% with 786-0 renal; -41% (active) in the experiment on COLO 205 colon; -12.7% (active) with DU-145 prostate; 9.08% (active) in the experiment with K-562 leukemia. The growth in the experiment on MALME-3M melanoma is 54.2%; with MDA-MB-231 breast it was 10.4%; with RXF 393 renal, 21.4%; with SF-268 CNS, 26.9%; in the experiment on SF-295 CNS it was 4.91% (active); in the experiment with SF-539 CNS it was 4.3% (active). Moreover, the values for the growth in the experiment on UACC-257 melanoma and in the experiment on M14 melanoma were 84% and 12.1%, respectively.
`COc1ccc(-c2c(N)n[nH]c2-c2cc(OC)c(OC)c(OC)c2)cc1`: the growth in the experiment on NCI-H23 lung was 36.9%; in the experiment on NCI-H226 lung it was 82.7%; with NCI-H322M lung, 43.9%; in the experiment on HOP-62 NSCLC, 41.1%; in the experiment on NCI-H460 lung it was 6.89% (active); with HOP-92 NSCLC it was 70.1%. For the same compound, the growth with NCI-H522 lung was -21.3% (active); in the experiment with A549/ATCC NSCLC, 25.9%; in the experiment with 786-0 renal, 33.7%; with COLO 205 colon, 4.54% (active); in the experiment with DU-145 prostate, 11%; in the experiment on K-562 leukemia, 19.3%. Further, the growth is 39.3% in the experiment on MALME-3M melanoma; 28% in the experiment on MDA-MB-231 breast; -1.72% (active) with RXF 393 renal; 34.9% in the experiment with SF-268 CNS; 12.8% with SF-295 CNS; 1.66% (active) in the experiment with SF-539 CNS. Further, the growth was 59.2% in the experiment on UACC-257 melanoma and 5.82% (active) with M14 melanoma.
Take `C[n+]1c(/C=C/c2c(O)ccc3ccccc23)ccc2ccccc21`: the growth with NCI-H23 lung was 37.2%; in the experiment on NCI-H226 lung, 47.5%; in the experiment on NCI-H322M lung, 42.9%; in the experiment with HOP-62 NSCLC it was 54.8%; in the experiment with NCI-H460 lung it was 9.44% (active); in the experiment on HOP-92 NSCLC, -10.2% (active). For the same compound, the growth was -6.6% (active) in the experiment with NCI-H522 lung; 51.3% in the experiment with A549/ATCC NSCLC; 49.2% in the experiment with 786-0 renal; 25.3% with COLO 205 colon; 49.1% with DU-145 prostate; 6.81% (active) in the experiment with K-562 leukemia. Also, the growth in the experiment on MALME-3M melanoma is 40.4%; with MDA-MB-231 breast, 24.8%; in the experiment on RXF 393 renal it was 37.9%; in the experiment with SF-268 CNS, 61.2%; with SF-295 CNS, 40.6%; with SF-539 CNS it was -14.9% (active). For the same compound, the growth in the experiment on UACC-257 melanoma was 46.1%; with M14 melanoma, 34.3%.
On to `COP(=O)(OC)/C(=N\NS(=O)(=O)c1ccc(C)cc1)c1ccccc1`, for which the growth in the experiment with NCI-H23 lung was 91.5%; in the experiment with NCI-H226 lung, 89.2%; in the experiment with NCI-H322M lung, 102%; in the experiment with HOP-62 NSCLC it was 95.5%; in the experiment with NCI-H460 lung it was 101%; in the experiment on HOP-92 NSCLC it was 106%. Further, the growth is 126% with NCI-H522 lung; 104% in the experiment with A549/ATCC NSCLC; 94.7% with 786-0 renal; 109% with COLO 205 colon; 106% with DU-145 prostate; 120% with K-562 leukemia. Also, the growth in the experiment on MALME-3M melanoma is 104%; in the experiment on MDA-MB-231 breast, 119%; in the experiment on RXF 393 renal, 76.6%; in the experiment on SF-268 CNS, 119%; in the experiment with SF-295 CNS, 117%; in the experiment on SF-539 CNS, 95%. For the same compound, the growth was 112% in the experiment with UACC-257 melanoma and 93.3% with M14 melanoma.
Take `O=C(NS(=O)(=O)c1ccccc1)n1cc(-c2ccncc2)c(-c2ccc(Cl)c(O)c2)n1`: the growth in the experiment with NCI-H23 lung is 104%; in the experiment with NCI-H226 lung, 103%; with NCI-H322M lung it was 103%; in the experiment with HOP-62 NSCLC it was 119%; with NCI-H460 lung, 107%; in the experiment with HOP-92 NSCLC, 99.6%. In addition, the growth was 85.4% in the experiment on NCI-H522 lung; 98.3% in the experiment on A549/ATCC NSCLC; 100% in the experiment with 786-0 renal; 111% in the experiment on COLO 205 colon; 104% with DU-145 prostate; 88.9% in the experiment with K-562 leukemia. For the same compound, the growth in the experiment with MALME-3M melanoma is 27.6%; with MDA-MB-231 breast it was 112%; in the experiment on RXF 393 renal it was 107%; with SF-268 CNS, 97.7%; with SF-295 CNS, 107%; with SF-539 CNS, 97.6%. For the same compound, the growth in the experiment on UACC-257 melanoma was 91.6%; in the experiment with M14 melanoma, 34.2%.
Regarding `CCN(CC)c1ccc2[nH]c3c(C(N)=O)cc(=O)c(=O)c=3oc2c1`, the growth in the experiment on NCI-H23 lung was -28.2% (active); in the experiment on NCI-H226 lung it was 7.46% (active); with NCI-H322M lung, -9.42% (active); in the experiment with HOP-62 NSCLC, -11.8% (active); with NCI-H460 lung it was -31.8% (active); with HOP-92 NSCLC it was 26%. For the same compound, the growth with NCI-H522 lung is -39.7% (active); with A549/ATCC NSCLC it was -5.31% (active); in the experiment with 786-0 renal, 15%; with COLO 205 colon, 1.25% (active); with DU-145 prostate, -1.89% (active); in the experiment with K-562 leukemia, 9.48% (active). Moreover, the growth was -59.9% (active) in the experiment on MALME-3M melanoma; 18% in the experiment on MDA-MB-231 breast; -24.5% (active) with RXF 393 renal; 10.5% in the experiment on SF-268 CNS; -9.14% (active) in the experiment on SF-295 CNS; -28.3% (active) in the experiment on SF-539 CNS. Moreover, the growth is -29.2% (active) in the experiment with UACC-257 melanoma and -7.36% (active) in the experiment with M14 melanoma.
On to `NC(=S)N/N=C(/CCN1CCCC1)CC(C1=C(O)C2=CCCCC2OC1=O)c1ccccc1` (stereo not given), for which the growth was 72.8% in the experiment on NCI-H23 lung; 85.7% in the experiment with NCI-H226 lung; 85.7% in the experiment on NCI-H322M lung; 79.1% in the experiment with HOP-62 NSCLC; 101% in the experiment with NCI-H460 lung; 68.3% in the experiment with HOP-92 NSCLC. The growth in the experiment on NCI-H522 lung is 80.1%; in the experiment with A549/ATCC NSCLC, 99.4%; in the experiment with 786-0 renal it was 105%; in the experiment with COLO 205 colon, 102%; in the experiment with DU-145 prostate, 87.3%; with K-562 leukemia it was 38.8%. The growth in the experiment with MALME-3M melanoma was 73%; with MDA-MB-231 breast, 70.4%; with RXF 393 renal, 106%; in the experiment with SF-268 CNS, 89.6%; in the experiment with SF-295 CNS, 98.5%; in the experiment on SF-539 CNS, 95.4%. The growth was 73.1% in the experiment with UACC-257 melanoma and 79% in the experiment on M14 melanoma.
Turning to `Nc1cccc(-c2nc3sccn3c2-c2ccnc(NCCCNS(=O)(=O)c3cccc4ccccc34)n2)c1`, the growth is 44.3% in the experiment with NCI-H23 lung; 29.8% in the experiment with NCI-H226 lung; 63.5% in the experiment on NCI-H322M lung; 64.3% in the experiment with HOP-62 NSCLC; 35.5% in the experiment on NCI-H460 lung; 92.4% in the experiment with HOP-92 NSCLC. In addition, the growth in the experiment with NCI-H522 lung was 34.9%; in the experiment with A549/ATCC NSCLC it was 39.2%; in the experiment on 786-0 renal, 53.9%; in the experiment with COLO 205 colon it was 24.1%; in the experiment on DU-145 prostate, 47.9%; with K-562 leukemia, 22.6%. Besides, the growth in the experiment on MALME-3M melanoma is 62.2%; with MDA-MB-231 breast, 39.5%; with RXF 393 renal, 57.4%; with SF-268 CNS, 49.2%; in the experiment on SF-295 CNS, 38.3%; in the experiment with SF-539 CNS it was 65.9%. Also, the growth is 47.9% in the experiment with UACC-257 melanoma and 43.8% in the experiment on M14 melanoma.
